From PubChem BioAssay
Shown are actives, neighbours in structure and some others; about 2.8% of the full set was active somewhere.
HEK293 tox: cytotoxicity in counter-screen for GLP-1R inverse agonists; HEK293 cAMP-luciferase reporter cells, luminescence, 24 h; Potency, µM (doses to about 38.3 µM), most hits filed as inhibitors; actives 0.13% (n = 410,000); AID 624418;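 further: loss of luciferase light is scored as toxicity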
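A 23 nL compound transfer followed 12 hours of cell culture at 37 deg C; exposure then lasted 24 hr. Luciferase assay detection reagent was dispensed and plates read for luminescence after a 12 min room-temperature wait.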
Mito fusion yeast: inhibitors of mitochondrial division or activators of mitochondrial fusion | S. cerevisiae fusion-defective mutant growth rescue, CellTiterGlo 48 h | AID 485298 | Potency, µM (top dose mostly 46.1 µM), usual class: activators | actives 0.23% (n = 320,000); further: nearly all actives have a fitted effect of over 45% in size
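Growth-rescue viability read-out: after 48 h at the non-permissive 37C in glycerol/ethanol YPEG, yeast mitochondrial fusion mutants are measured by CellTiterGlo luminescence; compounds (23 nl pinned per well) restoring growth score as division inhibitors or fusion activators.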
GLP-1R inv ag: GLP-1 receptor (human) inverse agonism. P43220. HEK293 GLP-1R CRE-luciferase, luminescence, 24 h; GLP-1R form is constitutively active. Potency, µM (highest dose often 38.3 µM), usual class: inhibitors. actives 1.6% (n = 410,000). AID 624417; further: nearly all actives have a fitted effect of over 55% in size
Target sequence (P43220 whole entry, looked up): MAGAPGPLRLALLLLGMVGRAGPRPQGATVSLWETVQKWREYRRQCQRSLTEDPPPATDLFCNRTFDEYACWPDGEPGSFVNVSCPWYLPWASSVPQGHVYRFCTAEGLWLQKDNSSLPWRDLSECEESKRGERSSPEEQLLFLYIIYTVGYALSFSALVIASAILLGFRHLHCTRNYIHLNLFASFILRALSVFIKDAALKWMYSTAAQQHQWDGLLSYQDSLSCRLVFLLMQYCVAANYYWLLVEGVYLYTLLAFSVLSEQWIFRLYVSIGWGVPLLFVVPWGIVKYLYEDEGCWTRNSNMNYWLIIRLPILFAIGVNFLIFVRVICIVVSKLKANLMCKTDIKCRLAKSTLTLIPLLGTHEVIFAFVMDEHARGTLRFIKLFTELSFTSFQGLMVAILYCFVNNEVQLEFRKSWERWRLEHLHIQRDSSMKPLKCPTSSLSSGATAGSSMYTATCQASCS
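Seeding at 200 cells/uL, 12 h culture, 24 hr compound treatment, then luciferase reagent and a luminescence read; cells are HEK293 stably expressing a constitutively active GLP-1R plus cAMP-responsive luciferase.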
BRCA1 expr up: increases BRCA1 expression | MCF7-BRCA1-FFLuc reporter, luminescence, 48 h; response scale: scaled: vehicle 0%, 10 µM genistein 100% | Potency, µM (top dose mostly 46.1 µM), actives largely listed as activators | actives 1.1% (n = 380,000) | AID 624202; further: nearly all actives have a fitted effect of over 80% in size
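MCF7-BRCA1-FFLuc, 2000 cells/well; 2 h attach, 37 °C/5% CO2; compound 48 h; luciferase substrate 15 min; luminescence end-point. Norm. to genistein 10 microM max activation and DMSO; concentration-response curves fitted.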
GLP-1R agonist: GLP-1 receptor (human) agonism; P43220; HEK293 GLP-1R CRE-luciferase, luminescence, 4-6 h; cells express a hypersensitive GLP-1R form; Potency, µM (titrated, usually from 45.6 µM), hits mostly activators; actives 0.007% (n = 380,000)
Of the large screens only hits and unclear results are named; the others gave an inactive call. The call rests on the fitted dose curve; in most records, active means well fitted curve in the direction sought with a large enough effect; inconclusive means small, poorly fitted or top-dose-only effect, or another doubt; inactive means no such curve, though single readings can be large; an effect the other way counts as inactive or inconclusive.

CCN(CC(O)COc1ccc(OCC(O)CN(CC)C2CCCCC2)cc1)C1CCCCC1 (configuration not stated)	GLP-1R inv ag 2.24µM (no result: Mito fusion yeast)
Cc1ccc(-c2nnn(CC(=O)N(Cc3ccco3)C(C(=O)NC(C)(C)C)c3ccc(C)o3)n2)o1 (configuration not stated)	GLP-1R inv ag 1.3µM
COc1cccc(-c2csc(N3CCN(C(=O)NC45CC6CC(CC(C6)C4)C5)CC3)n2)c1	GLP-1R inv ag 5µM
CC1C(=O)C(C)C(c2ccc([N+](=O)[O-])cc2)NC1c1ccc([N+](=O)[O-])cc1 (configuration not stated)	none
OC[C@H]1O[C@@H](n2cnc3c(NC4CCCCC4)ncnc32)[C@H](O)[C@@H]1O	none (no result: HEK293 tox, GLP-1R inv ag, BRCA1 expr up, GLP-1R agonist)
Cc1c(C(=O)N2CCOCC2)c(S(=O)(=O)Nc2ccc(F)cc2)c(C)n1C	none
CCN(CC)C(=O)CSc1n[nH]c(=O)n1CCc1ccccc1	none
CC(C)c1ccc(CN(Cc2ccco2)c2cnc(S(C)(=O)=O)nc2C(=O)Nc2ccccc2)cc1	GLP-1R inv ag 5µM (no result: Mito fusion yeast, BRCA1 expr up, GLP-1R agonist)
CCCCCn1c(CCC(=O)Oc2ccccc2OC)nc2c1c(=O)[nH]c(=O)n2CCCC	none
O=C(N/N=C/c1ccco1)C1CC1(c1ccccc1)c1ccccc1 (configuration not stated)	GLP-1R inv ag 10µM
Cc1ccc(C)c(NC(=S)NC(NC(=O)Cc2cccc3ccccc23)C(Cl)(Cl)Cl)c1 (configuration not stated)	HEK293 tox 6.31µM, GLP-1R inv ag inconclusive
COc1ccc(S(=O)(=O)N(C)C)cc1NC(=O)c1ccc2c(c1)NC(=O)C(C)S2 (configuration not stated)	none
CCCS(=O)(=O)N1CCCC(C(=O)NCCc2ccc(Cl)cc2)C1 (configuration not stated)	GLP-1R inv ag inconclusive
CCOC(=O)c1c(C)n(C)c2ccc(O)c(CN3CCN(C)CC3)c12	none
C=CCN1CC2CC3(COc4cc(C)cc(C)c4)C=CC2(O3)C1=O (configuration not stated)	none
CCc1ccc2[nH]c(=O)c(CN(CCN(C)C)C(=O)Nc3ccccc3)cc2c1	GLP-1R inv ag 8.9µM
CC(C)Cn1c(N)c(C(=O)COC(=O)c2ccccc2F)c(=O)n(C)c1=O	GLP-1R inv ag inconclusive
Cc1nc2[nH]c(=O)c3c(n2n1)NC1=C(C(=O)CC(C)(C)C1)C3c1ccc(F)cc1 (configuration not stated)	none
Cc1c(CCOC(=O)c2ccc(Cl)cc2Cl)sc[n+]1CC(=O)c1ccc(Br)cc1	HEK293 tox inconclusive, GLP-1R inv ag 10µM (no result: Mito fusion yeast)
CCc1ccc(OCC(=O)O/N=C(\N)c2ccncc2)c(Br)c1	BRCA1 expr up inconclusive
COc1cc(CNc2ncn[nH]2)cc(Br)c1OC	none
Cc1ccc(C(=O)O/N=C(\N)c2ccccc2)c(Cl)c1	GLP-1R inv ag inconclusive
Cc1cc(C(=O)N[C@H](c2ccccc2)[C@@]2(C)C[C@@H]2[C@@H](C)C(=O)Nc2ccc3ccccc3c2)n(C)n1	GLP-1R inv ag 10µM
O=C(CNc1ccccc1)N/N=C/c1c[nH]c2ccccc12	GLP-1R inv ag inconclusive
COc1ccc(CCC(=O)N2c3ccccc3N=C(c3ccc(C(F)(F)F)cc3)C2C(=O)NC(C)(C)C)cc1 (configuration not stated)	GLP-1R inv ag 4.47µM (no result: Mito fusion yeast, BRCA1 expr up, GLP-1R agonist)
CC1C(=O)CC(c2ccc([N+](=O)[O-])cc2)NC1c1ccc([N+](=O)[O-])cc1 (configuration not stated)	GLP-1R inv ag 8.9µM
O=C1C=CC2(O[C@H](c3ccccc3)[C@@H](c3ccccc3)O2)[C@H](Sc2ccccc2O)C1	HEK293 tox 4.5µM, GLP-1R inv ag inconclusive (no result: Mito fusion yeast)
Cc1ccc(NC(=O)CCCC2CCCCC2)c(O)c1	GLP-1R inv ag inconclusive, BRCA1 expr up 13µM
CC(C)C(=O)Nc1ccc(C(=O)c2ccccc2)cc1	BRCA1 expr up 11.2µM
S=C(NCc1ccc(Cl)cc1)NC1CCN(Cc2ccccc2)CC1	HEK293 tox inconclusive, GLP-1R inv ag 3.5µM
Cc1ccc(C23CC4CC(CC(CN)(C4)C2)C3)cc1	HEK293 tox inconclusive, GLP-1R inv ag inconclusive
COc1cc(C(=O)Oc2ccccc2/C=N/NC(=O)c2ccc(C)c(Cl)c2)cc(OC)c1OC	HEK293 tox inconclusive
